Screening data: PubChem, several laboratories
ABHD5 PLIN5 PPI: ABHD5-PLIN5 interaction inhibitors, primary screen, cell lysate, split luciferase complementation, luminescence; 360,000 tested, 0.78% active; AID 602281, 2012; inhibition, % at 4 µM; Perilipin-5 (Homo sapiens) + 1-acylglycerol-3-phosphate O-acyltransferase ABHD5 (Homo …; Split G. princeps luciferase complementation, 4 h;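 active means inhibition above the mean inhibition across every tested compound plus 3 SD, cut at about 22% in these data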;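 further: 0% = DMSO only wells and the 100% control is not disclosed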
Rtt109 Vps75: inhibitors of C. albicans Rtt109/Vps75 HAT, primary screen, biochemical, ThioGlo CoA-SH fluorescence, plate reader; Histone acetyltransferase RTT109 (Candida albicans (strain SC5314 / ATCC MYA-2876)), …; purified Rtt109/Vps75, 4 h; inhibition, % at 34.9 µM; 330,000 tested, 0.16% active;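 active means inhibition of at least 50% in every replicate; inconclusive means best replicate reaches 50% inhibition but some replicates fall short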
Myeloid diff 2: induction of myeloid progenitor differentiation, primary screen, cell-based, flow cytometry, MLPCN library; 360,000 tested, 1% active; calls only at 10 µM; ER-HoxA9 myeloid progenitors, lysozyme-GFP differentiation; AID 624256, 2012;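 active means normalized GFP-positive differentiation at or above the plate's own cutoff, the solvent-only control mean plus 3 SD; inconclusive means no clear call, values can overlap the other calls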;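 further: cells exposed to compound for four days before flow analysis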
DAGLB inhibitor: DAGLB lipase inhibitors, primary screen, biochemical, fluorescence, HTS | HEK293T DAGLB membrane lysate, EnzChek fluorogenic substrate | inhibition, % at 5.17 µM | 340,000 tested, 0.059% active | AID 504411, 2011; in the data active means inhibition above about 34%;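 further: 0% = enzyme with vehicle and 100% = wells lacking enzyme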
Cardio protect: cardioprotection against H2O2-induced cell death, primary screen, uHTS, H9c2 cells, ATPLite luminescence. H9c2 cardiomyocytes, H2O2 injury protection, 2 h. protection from H2O2 cell death, % at 20 µM. 360,000 tested, 0.63% active. AID 588492, 2011;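 active means compounds giving at least 50% protection of heart cells from peroxide-induced death in the single-dose screen, raw or plate-pattern-corrected value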;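 further: 0% = DMSO wells with peroxide and 100% = DMSO wells without peroxide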
HGIII-sPLA2 inh: human group III sPLA2 inhibitors, primary screen, biochemical, QFRET, BODIPY PC-A2 liposome substrate; inhibition, % at 12.2 µM; 370,000 tested, 0.56% active; QFRET BODIPY PC-A2 liposome hydrolysis, fluorescence; Group 3 secretory phospholipase A2 (Homo sapiens), Q9NZ20; AID 743126, 2013;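 active means inhibition above mean plus 3 SD of compounds lying within the high and low control bounds, cut at about 19% in these data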;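 further: 0% = median of test compound wells and 100% = no enzyme DMSO wells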
Target sequence (Q9NZ20 whole entry, looked up): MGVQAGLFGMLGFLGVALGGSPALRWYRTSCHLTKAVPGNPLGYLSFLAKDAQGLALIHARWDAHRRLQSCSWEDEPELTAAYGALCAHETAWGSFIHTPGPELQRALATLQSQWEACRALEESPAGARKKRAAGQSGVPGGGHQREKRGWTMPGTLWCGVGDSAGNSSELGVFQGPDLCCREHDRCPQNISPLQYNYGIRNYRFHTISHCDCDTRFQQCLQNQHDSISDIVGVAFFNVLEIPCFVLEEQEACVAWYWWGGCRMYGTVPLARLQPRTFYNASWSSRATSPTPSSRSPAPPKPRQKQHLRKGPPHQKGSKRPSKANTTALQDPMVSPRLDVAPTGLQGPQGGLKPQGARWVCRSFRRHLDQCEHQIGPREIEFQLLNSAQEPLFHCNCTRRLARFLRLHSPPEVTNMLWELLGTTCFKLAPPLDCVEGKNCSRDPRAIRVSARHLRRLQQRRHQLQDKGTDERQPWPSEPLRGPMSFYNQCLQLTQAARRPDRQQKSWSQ
Active calls of the source: *; i = inactive; ? = inconclusive; nt = no result given; + = active, no number. Sampled rows, rich in hits. Any-hit rate of the full collection: about 2.9%.

SMILES	ABHD5 PLIN5 PPI	Rtt109 Vps75	Myeloid diff 2	DAGLB inhibitor	Cardio protect	HGIII-sPLA2 inh
Cc1cc(N(CCCl)CCCl)ccc1C=Cc1ccncn1	3.5	-4.3	?	-19.3	2.1	-16.2
O=C(CSC1c2ccccc2-c2ccccc21)N/N=C/c1ccccc1O	-2.9	14.3	?	6.6	54.2*	-26.6
O=C(NC1CN2CCC1CC2)c1cc(-c2ccc(Cl)cc2)nc2ccccc12 (stereo not given)	nt	nt	nt	nt	nt	-9.5
COc1cccc(C(c2nnnn2-c2ccc3c(c2)OCCO3)N2CCC(n3c(=O)[nH]c4ccccc43)CC2)c1OC (stereo not given)	7.0	nt	+	nt	37.4	-4.4
O=C1NC(=O)C(CCc2ccncc2)(Cc2ccc3c(c2)OCO3)C(=O)N1CCc1ccccc1 (stereo not given)	-1.7	nt	+	2.0	21.3	-10.6
O=c1[nH]c(CN2CC=C(c3ccccc3)CC2)nc2cc(C(F)(F)F)ccc12	-0.1	2.8	+	4.3	1.1	-39.1
O=S(=O)(c1ccccc1)N1Cc2ccccc2-n2nncc2C1	7.1	nt	i	0.4	-1.6	-4.0
O=C(N/N=C/c1c(O)n(C2CCCCC2)c(=S)[nH]c1=O)c1ccccc1O	-10.0	11.9	i	14.9	52.3*	7.3
O=[N+]([O-])c1ccc(C(c2ccc([N+](=O)[O-])cc2)c2ccc([N+](=O)[O-])cc2)cc1	-2.3	-8.9	+	-2.4	-9.4	-3.1
Cc1ccc2c(c1Cl)NC(C(=O)O)C1CC(Sc3ccccc3[N+](=O)[O-])C(Cl)C21 (stereo not given)	0.9	-5.5	i	13.8	4.1	nt
C[C@]12CCC3C(CC[C@H]4C[C@@H](O)CC[C@]34C)C1C[C@H](Br)[C@@H]2O (stereo not given in full)	1.8	nt	i	nt	2.6	2.0
CC12C=CC(=O)CC1CCC1C2CCC2(C)C(O)C(O)CC12 (stereo not given)	12.5	5.4	i	1.1	117.7*	12.0
CCCCn1c(O)c(C(=O)/C=C/c2c[nH]c3ccccc23)c(=O)[nH]c1=O	-3.0	0.6	+	-12.8	3.8	-0.5
CCC(=O)c1cn(Cc2ccccc2)c2ccccc12	1.3	1.3	i	-2.6	4.0	0.7
CCCCn1c(=O)c(C(=O)Nc2ccccc2N)c(O)c2ccccc21	1.1	-3.7	i	-1.6	31.7	12.8
Oc1ccc2c3c1O[C@H]1c4[nH]c5c(c4CC4(O)C(C2)N(CC2CC2)CCC314)CC1(O)[C@H]2Cc3ccc(O)c4c3[C@@]1(CCN2CC1CC1)C5O4 (stereo not given in full)	nt	nt	nt	nt	nt	-24.6
O=C(N/N=C/c1c(O)n(C2CCCCC2)c(=S)[nH]c1=O)c1ccccc1	-4.0	5.0	?	11.0	63.5*	-2.0
O=C1NC(=S)SC1=Cc1ccc(N(CCCl)CCCl)cc1	4.9	-6.3	+	-3.8	-19.4	-19.3
N=C1c2ccccc2CN1NC(=O)c1ccccc1	3.6	50.8*	i	-1.2	3.5	10.8
CCOC(=O)c1sc(/N=C/c2c(O)n(-c3cccc(C)c3)c(=O)[nH]c2=O)c(C#N)c1C	12.3	-1.4	i	-0.3	-4.2	3.7
CN(C)C(=S)SSC(=S)N(C)C	-6.0	154.1*	+	-1.0	-46.3	4.7
O=C(COc1ccccc1)c1cn(Cc2ccccc2)c2ccccc12	5.5	0.3	+	-8.2	-9.6	-3.3
O=C1NC(=O)N(Cc2cccs2)C(=O)/C1=C/c1ccc(N2CCOCC2)cc1	9.7	2.6	nt	4.1	5.2	0.4
O=C(O)c1nn(Cc2ccc(Cl)cc2Cl)c2ccccc12	-2.3	4.6	i	2.1	-7.7	0.2
C[n+]1c(-c2ccccc2)c2cc(N)ccc2c2ccc(N)cc21	-18.7	45.5	+	3.7	-21.9	-37.7
SMILES	ABHD5 PLIN5 PPI	Rtt109 Vps75	Myeloid diff 2	DAGLB inhibitor	Cardio protect	HGIII-sPLA2 inh
COc1cccc(-n2c(O)c(C=Nc3c(C)n(C)n(-c4ccccc4)c3=O)c(=O)[nH]c2=O)c1	4.2	nt	i	1.5	1.9	-0.9
c1ccc(C2c3ccccc3-n3nncc3CN2CC2CCCCC2)cc1 (stereo not given)	-11.4	2.2	i	-3.6	-16.2	-0.6
COc1ccc(C(O)CNC(C)C)c(F)c1OC (stereo not given)	9.3	-10.1	i	0.3	3.0	-0.5
CCCCn1nnnc1C(CCSC)N1CCC2(CC1)C(=O)NCN2c1ccccc1 (stereo not given)	-6.0	nt	i	nt	15.3	-6.7
N#CC1c2ccccc2-n2nncc2CN1Cc1cc(Cl)cc(Cl)c1 (stereo not given)	96.1*	1.7	?	-8.0	-28.8	-2.6
O=c1cc(C(F)(F)F)c2cc3c4c(c2o1)CCCN4CCC3	-16.4	-5.3	+	-234.2	-5.0	-53.2
COC(=O)C1=C(N)Oc2cc(C)oc(=O)c2C12C(=O)Nc1ccccc12 (stereo not given)	-1.4	4.5	i	-1.6	-7.4	0.0
CC(C)CN1CCN(Cc2cccc3c2OCO3)CC1CCO (stereo not given)	-4.6	-0.5	i	-2.6	4.4	10.3
NC1=NC(=O)N2CC12 (stereo not given)	12.4	4.8	nt	-0.5	1.7	5.3
NCC(O)c1cc(O)c(O)cc1F (stereo not given)	-6.0	14.1	i	2.0	-0.4	6.1
C[C@H](CO)N1C[C@H](C)[C@@H](CN(C)C(=O)Oc2ccc3ccccc3c2)OCc2cn(nn2)CCCC1=O	3.9	nt	i	-3.0	-1.7	11.5
Cc1ccc(C(=O)N/C(=C\Cl)P(=O)(c2ccccc2)c2ccccc2)cc1	-1.7	-6.1	i	0.4	-0.6	6.2
COc1ccc(CN2Cc3cnnn3-c3ccccc3C2c2ccccc2)cc1 (stereo not given)	5.6	-4.8	+	-6.7	-10.8	1.9
O=C1NC(=O)N(c2ccc(F)cc2)C(=O)/C1=C/c1ccsc1	22.9*	-5.3	i	-1.1	-13.1	4.9
Cn1c(O)c(/C=C/C=Nc2ccccc2)c(=O)n(C)c1=S	-11.3	-15.9	+	-132.4	6.3	14.5
Cc1[nH]c2ccccc2c1CCCNC1CCCCC1	9.2	12.8	+	1.2	8.1	-2.4
CCOC(=O)CNC(=O)N1Cc2cc(-c3ccccc3)ccc2-n2nncc2C1	-3.9	nt	i	nt	5.7	-5.8
Cc1nc2ccccc2c(=O)n1/N=C/c1cc(Br)cc(Br)c1O	5.2	2.4	i	4.2	55.3*	-5.2
O=C(NC1(C(F)(F)F)Oc2ccc(Cl)cc2O1)N1CCC2(CC1)OCCO2 (stereo not given)	0.5	-3.4	i	3.2	77.9*	2.3
